The values that follow come from PubChem BioAssay AID1986 (Sanford-Burnham Center for Chemical Genomics, 2009).

Among all 290,000 compounds or so, about 890 (0.31%) were called active. Rule as the data show it: active = inhibition mostly above about 52% (no sharp cut-off); inactive = mostly below about 76%. This excerpt belongs to a sample that is enriched for actives.

Broadly, the inhibition is the relative decrease from the control value, in per cent.

This assay can be described thus: inhibitors of HIV fusion peptide binding, primary screen, biochemical, uHTS, fluorescence dequenching (AID 1986). Conditions: cell-free peptide binding, 30 min, stronger effect = higher value.
The mark [1] stands for this setting: measured here: repeat confirmation average inhibition, at 18.6 µM.

Regarding `COc1ccc(O)c(/C=C2/SC(=S)N(Cc3ccccc3)C2=O)c1`, the inhibition runs as follows: (at 20 µM) 68.8% (active); under setting [1], 51%. As for `COc1cc(/C=C2/SC(=S)N(Cc3ccccc3)C2=O)cc(Cl)c1O`, the inhibition is 119% (active) (at 20 µM) and 88% under setting [1].

`O=C(N/N=C/c1cc(Br)cc(Br)c1O)c1ccncc1`: the inhibition (at 20 µM) is 103% (active) and the inhibition under setting [1] worked out at 59.2%. For `Cc1c(N2C(=O)/C(=C\c3ccc(N(C)C)cc3)N(C)C2=S)c(=O)n(-c2ccccc2)n1C` the same measures were 52.4% (active) and 74.6%.

Take `NC1=NC(=O)/C(=C\c2cc([N+](=O)[O-])ccc2Cl)S1`: the inhibition (at 20 µM) is -3.5% (inactive). For the molecule `CCOc1ccc(Br)cc1S(=O)(=O)NCCN(C)C`, the inhibition (at 20 µM) is 2% (inactive). Still for that read-out and setting: then `COc1ccccc1NC(=S)N=Nc1c(O)[nH]c2ccc(Br)cc12`, with -1.3% (inactive); and `CC(C)OC(=O)c1c2c(n3ccccc13)C(=O)c1ccccc1C2=O`, with 103% (active). The same measure, in the same setting: with `COC(=O)C1=NN(c2ccccc2)C2C(=O)N(c3ccccc3OC)C(=O)C12` (configuration not stated) the figure was 1.2% (inactive); with `COc1cc(/C=C(\C#N)c2nc3ccc(C)cc3[nH]2)c([N+](=O)[O-])cc1OC`, -2.7% (inactive). On to `CCOc1cccc(C(=O)Nc2cccc(C(C)=O)c2)c1`, for which the inhibition (at 20 µM) is -0.2% (inactive). Turning to `CCN(CC)S(=O)(=O)c1ccc2c(c1)nc(SCC(N)=O)n2-c1ccc(OC)cc1`, the inhibition (at 20 µM) was -1.3% (inactive). Same read-out and setting: then `N#Cc1c(N)sc(=S)c2c1CCCC2`, with 0% (inactive); and `Clc1ncc(Cn2cccn2)s1`, with -0.3% (inactive); and `CCOC(=O)c1sc(=S)n(C)c1NC(=O)c1cccc(Br)c1`, with -0.1% (inactive).

As for `CCOc1ccc(NC(=O)CN(C)C(=O)c2cccnc2SC)cc1OCC`, where the note is “at 20 µM”, the inhibition was 0.9% (inactive).

As to `CCN(CC)Cc1c(O)ccc2c(-c3ccccc3)cc(=O)oc12`, the inhibition (at 20 µM) was -2.2% (inactive). On the same count and under the same terms, with `COc1ccc(C(=O)NC2CCCCCC2)cc1OC1CCN(C(C)=O)CC1` the figure was 0% (inactive); with `O=C(COC(=O)CCc1ccc(S(=O)(=O)N2CCOCC2)cc1)NC(=O)NC1CCCCC1`, 0.6% (inactive). Regarding `Cn1c(=O)oc2cc(S(=O)(=O)N3CCCC(C(=O)N4CCc5ccccc5C4)C3)ccc21` (configuration not stated), the inhibition (at 20 µM) is 2.2% (inactive). Still for that read-out and setting: with `CCOC(=O)N/N=C/c1ccc(OCCSc2ccc(Cl)cc2)c(OC)c1` the figure was 6.5% (inactive); with `O=C(/C=C/c1ccccc1)NCCSCc1ccccc1Cl`, -2.6% (inactive). As to `Cc1c(C(=O)N2CCCC2)sc(NC(=O)c2cccs2)c1C#N`, the inhibition (at 20 µM) was 3.6% (inactive). Turning to `CNc1ccc(Br)cc(C(=O)/C=C/c2cccc(Cl)c2Cl)c1=O`, the inhibition runs as follows: (at 20 µM) 61.9% (inactive); under setting [1], 4.3%. In the case of `CCOC(=O)/C(C#N)=C/c1ccc(-c2ccsc2C(=O)OC)o1`, for the setting “at 20 µM”, the inhibition was 61.4% (active). Same read-out and setting: then `COc1ccc(Br)cc1/C=c1\sc2nc(-c3ccco3)nn2c1=O`, with 56.1% (active); and `COc1cccc(CC(=O)NC2CCCN(Cc3ccc(Cl)cc3)C2)c1` (configuration not stated), with -1% (inactive). The same measure, in the same setting: with `Cc1ccc2c(c1)c(/C=C/c1cc[n+](C)cc1)c(C)n2C` the figure was 159% (inactive); with `CC(C)c1ccc(C(=O)NCc2ccc(Cl)cc2)cc1`, -2.4% (inactive); with `CC1(C)Cc2nc3sc4c(N5CCCC5)nnnc4c3cc2CO1`, 0.1% (inactive). Still for that read-out and setting: with `CN(C)S(=O)(=O)c1cccc(-n2sc3ccccc3c2=O)c1` the figure was -1.2% (inactive). In the case of `CCCN(C(=O)CN1C(=O)NC2(CCCCCC2)C1=O)C1CCS(=O)(=O)C1` (configuration not stated), the inhibition (at 20 µM) is 0.3% (inactive).

In the case of `S=C1NC(c2ccccc2)=CC(c2ccccc2)N1` (configuration not stated), for the setting “at 20 µM”, the inhibition was -0.8% (inactive). Same read-out and setting: then `N#C/C(=C\c1ccc(N2CCCCC2)o1)C(=O)Nc1cccc(Br)c1`, with 21.6% (inactive); and `O=C(Nc1ccc([N+](=O)[O-])cn1)C1CC2CCC1C2` (configuration not stated), with 1.2% (inactive).

Regarding `CCOC(=O)C1Cc2c([nH]c3ccccc23)CN1` (configuration not stated), the inhibition (at 20 µM) was -0.5% (inactive). The same measure, in the same setting: with `CC(C)(C)NC(=O)NC(=O)COC(=O)c1ccco1` the figure was 1.7% (inactive); with `CCN=C1S/C(=C\c2ccc(-c3cccc(C(=O)O)c3)o2)C(=O)N1CC`, 42% (inactive). The same measure, in the same setting: with `O=C(CS(=O)(=O)Cc1ccccc1)N1CCN(c2cccc(C(F)(F)F)c2)CC1` the figure was 4.6% (inactive); with `CC(C)=Cc1oc2ccc([N+](=O)[O-])cc2c1N1CCOCC1`, 0.3% (inactive); with `Cc1c(C(=O)N(Cc2nccn2C)C(C)C)oc2c(F)cccc12`, -1% (inactive). Same read-out and setting: with `Cc1ccc(/C=C2\Oc3c(ccc(O)c3CN3CCN(C)CC3)C2=O)cc1` the figure was 45.4% (inactive); with `COc1cc(OC)c(OC)cc1CN1CCN(C(=O)CC(C)C)CC1`, -0.6% (inactive); with `CC(/C=C1\SC(=S)N(NS(=O)(=O)c2ccc(C)cc2)C1=O)=C\c1ccccc1`, 56.5% (active). `CCCCCCc1cc2cc(-c3nnc(-c4ccccc4O)o3)c(=O)oc2cc1O`: the inhibition is, setting by setting: (at 20 µM) 65.1% (inactive); under setting [1], 47.7%. `N#C/C(=C\c1ccc(N2CCOCC2)o1)C(=O)N1CCOCC1`: the inhibition reads like this: (at 20 µM) 53.5% (active); under setting [1], 83.9%. On to `C=CCOc1ccc(C2/C(=C(\O)c3ccc4c(c3)OCCO4)C(=O)C(=O)N2CCCN2CCOCC2)cc1` (configuration not stated), for which the inhibition (at 20 µM) was -1.6% (inactive). As for `Cc1ccc(/C=C/S(=O)(=O)NCC(=O)O)cc1`, the inhibition (at 20 µM) was 4.8% (inactive).

As to `COc1ccc(OC)c(N=Cc2c(O)c3ccccc3oc2=O)c1`, the inhibition (at 20 µM) is 37.7% (inactive). Still for that read-out and setting: with `CCOC(=O)c1c(/N=C/C2=C(O)CCCC2=O)sc(C)c1C` the figure was 52.3% (active).
